The values that follow come from PubChem BioAssay (NCI).

The structures appear in SMILES notation. The panel holds about 83,000 compounds, 20% with a hit somewhere; the sample as a whole holds those more often.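 The endpoint reported here, percent growth, reads 100 for growth as untreated, 0 for no net growth and -100 for all cells dead.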 Active and inactive are the calls of the source.

For this assay, the system named is IGROV1 ovarian. Put plainly: NCI-60 one-dose screen, 48 h (100 = growth as untreated, 0 = no growth, -100 = all killed). Particulars: 10 µM unless noted. As for the experimental part: Growth inhibition of the IGROV1 human tumor cell line is measured as a screen for anti-cancer activity. Cells are grown in 96 well plates and exposed to the test compound for 48 hours. Compounds are tested at a single concentration, which is 10^-5 M for most compounds. The reported endpoint is percent growth (GI% or GIPRCNT), where numbers from 0 - 100% represent growth inhibition, and numbers from -100% - 0 represent cell death. For example, a value of 40 represents 60% growth inhibition. A value of 0 means no net growth occurred over the course of the experiment. A value of -40 indicates 40% of cells at the beginning of the experiment died by the end of the experiment. A value of -100 means all cells are dead at the end of the experiment.
NCI-60 Human Tumor Cell Lines Screen was performed using the standard one-dose NCI protocol, which is described in more detail at https://dtp.cancer.gov/discovery_development/nci-60/default.htm.
Compounds with GIPRCNT values below 10 were considered active. Activity score was based on GIPRCNT using the following formula: […]
Score is 0 for GIPRCNT values of 100 or above, 50 for GIPRCNT values of 0, and 100 for GIPRCNT values of -100.
For `O=c1[nH]c2ccccc2cc1-c1nnc(Cc2ccccc2)o1`, the growth is 66% (inactive).

Regarding `Nc1c(C(=O)Nc2cccc(C(F)(F)F)c2)sc2nc3c(cc12)C(O)CCC3` (stereo not given), the growth was 54.4% (inactive).

With `CC(=O)Nc1nc(C(=O)N2N=C(C)/C(=C/c3ccc(Cl)cc3)C2=O)cs1`, the growth was 108% (inactive).

As to `COc1cccc(-c2nc3sccn3c2-c2ccnc(NCCCNS(=O)(=O)c3ccc(F)cc3)n2)c1`, the growth is 34.6% (inactive).

Regarding `COc1ccc2c(c1)NC(=O)CN2c1nc(C)nc2ccccc12`, the growth is 18.8% (inactive).

Turning to `CCOC(=O)C1=C(C)NC(=O)NC1c1ccc(OCC(=O)N/N=C/c2ccc(Cl)cc2)cc1` (stereo not given), the growth was 94.9% (inactive).

`N#Cc1ccc(NC(=O)c2ccc3cccnc3c2O)cc1`: the growth was 21.3% (inactive).

Take `Cn1c(-c2nonc2NC(=O)c2ccc(F)cc2)nc2ccccc21`: the growth was 104% (inactive).

For the compound `O=S(=O)(NCCNc1cc(-c2cn(-c3ccccc3)nc2-c2ccccc2)ccn1)c1cccc2ccccc12`, the growth was 63.1% (inactive).

In the case of `CCC(=O)Nc1ccccc1C#C/C=C\C#Cc1ccccc1SC`, the growth was -49.3% (active).

With `NCCSC(c1ccccc1)(c1ccccc1)c1ccccc1`, the growth was 22.2% (inactive).

As for `O=P([O-])(O)OP(=O)([O-])O.[NH-][C@H]1CCCC[C@@H]1[NH-].[OH-].[OH-].[Pt+4]`, the growth was 108% (inactive).

As to `COC(=O)C(CC(=O)c1ccc(-c2ccccc2)cc1)c1ccccc1` (stereo not given), the growth is 64.7% (inactive).

On to `Cc1nc(Nc2cccnc2)sc1C(=O)/C=C/c1ccc(Cl)cc1`, for which the growth was 14.9% (inactive).

As for `COc1cc(OC)c(C(=O)/C=C/c2ccc(C(F)(F)F)cc2)c(OC)c1`, the growth is 52.1% (inactive).

`Cc1ccc2c(c1)C(C)Cc1c(N(C)C)ncnc1N2C` (stereo not given): the growth is 59.5% (inactive).

Take `O=c1oc2cc(OS(=O)(=O)c3ccc(F)cc3)ccc2c2c1CCCCC2`: the growth is 95.2% (inactive).

For `CCCCCCCC/C=C\CCCCCCCCOc1ccccc1CCOP(=O)(O)OCC[N+](C)(C)C`, the growth is 9.7% (active).

As to `O=C(Nc1ccc(Br)c(Cl)c1)c1cc(F)ccc1O`, the growth is 16.2% (inactive).

`Nc1c(C(=O)Nc2cccc(C(F)(F)F)c2)sc2nc3c(cc12)CCCCC3`: the growth was -17.4% (active).

For the compound `CC(C(=O)n1cc(-c2ccccc2)c(-c2ccccc2)c1)c1ccccc1` (stereo not given), the growth is 111% (inactive).

Take `Nc1ccc(S(=O)(=O)c2ccc(Cl)cc2)cc1`: the growth was 97.3% (inactive).

For `CCN1C(=O)N(CC)C2C1NN=c1s/c(=C\c3cccc(F)c3)c(=O)n12` (stereo not given), the growth is 29.9% (inactive).

For `O=C1CCCCN1CCCCC#Cc1ccccc1C#Cc1ccc([N+](=O)[O-])cc1`, the growth is -36.7% (active).

As for `O=C1c2ccccc2C(=O)c2c(N=Nc3sc(=O)[nH]c3S)cccc21`, the growth is 94.1% (inactive).

For `COc1cc(Br)c(OC)cc1Br`, the growth is 79.5% (inactive).

On to `CC/C=C\C/C=C\C[C@H](O)C/C=C1/C(=O)C=C[C@H]1C/C=C\CCC(=O)OC`, for which the growth was 37.3% [8.25 µM] (inactive).

Regarding `COc1ccc(/C=C2\Oc3cc(OCCN4CCCC4)ccc3C2=O)c(OC)c1`, the growth is 99.3% (inactive).

On to `CC/C=C\C/C=C\C[C@H]1C/C=C2/C(=O)C=C[C@H]2C/C=C\CCC(=O)O1`, for which the growth was 3.81% (active).

`O=C1OC(c2ccccc2)=N/C1=C\c1ccc([N+](=O)[O-])cc1`: the growth was 100% (inactive).

For the compound `Clc1ccc([I+]c2ccc(Cl)cc2Cl)c(Cl)c1`, the growth was 39.7% (inactive).

As to `CC(=O)Nc1ccc(S(=O)(=O)NC(CCC(=O)Nc2ccc(Cl)cc2)C(=O)O)cc1` (stereo not given), the growth is 112% (inactive).

Take `Cc1cccc(NC(=O)c2sc3nc4c(cc3c2N)CCC4)c1C`: the growth is 44.6% (inactive).

On to `COc1cc(Cn2c(-c3nonc3N)nc3ccccc32)ccc1C`, for which the growth is 47.6% (inactive).

As for `Cn1c(=O)c2c(nc3n2CCN(CCc2ccc(OCCN4CCOCC4)cc2)C3)n(C)c1=O`, the growth was 108% (inactive).

As for `C=CCOc1ccc(/C(O)=C2\C(=O)C(=O)N(c3nccs3)C2c2ccccc2F)cc1` (stereo not given), the growth was 3.7% (active).

`CC(Br)C(Br)c1cc2c(cc1Br)OCO2` (stereo not given): the growth was 97.5% (inactive).

Consider `O=C(CNc1c(Cl)cccc1Cl)Nc1ccc(-c2nc3ccccc3s2)cc1`, for which the growth is 49.3% (inactive).

Turning to `COc1ccc2c(c1)NC(=O)CN2c1nc(NC2CC2)nc2ccccc12`, the growth is 24.5% (inactive).

In the case of `O=c1[nH]c(-c2cn(-c3ccc(Cl)cc3)nn2)nc2ccccc12`, the growth is 74.1% (inactive).
